Data reported in the supplement of paper PMC6522484.
± gives the standard deviation of the averaged measurements.

Each molecule was assayed on HCT116 (assay: cell viability (CellTiter-Glo) relative to plate median (fraction of plate median); higher = more viable cells). Settings: 5 µM; treatment time 24 h; reporter: TCF4/Wnt.
In short: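 Two independent replicates were averaged for each reported value. Library compounds were applied at a final 5 µM for 24 h to colorectal cancer cell lines stably expressing lentiviral TCF/Wnt firefly luciferase reporters. Firefly luciferase or CellTiterGlo luminescence from each well was normalised to the plate median.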

Compound | cell viability
O=[N+]([O-])c1ccc(O)c([N+](=O)[O-])c1 | 0.953 ± 0.034
Oc1ccc(Cl)cc1 | 0.892 ± 0.025
[N-]=[N+]=CC(=O)OC[C@H](N)C(=O)O | 0.887 ± 0.092
CC(=O)[C@H]1CC[C@H]2[C@@H]3CC[C@H]4C[C@H](O)CC[C@]4(C)[C@H]3CC[C@]12C | 0.97 ± 0.0057
CN[C@@H]1C[C@H]2O[C@@](C)([C@@H]1OC)n1c3ccccc3c3c4c(c5c6ccccc6n2c5c31)C(=O)NC4 [Staurosporine] | 0.712 ± 0.0099
OCC(O)Cc1ccc2c(c1)OCO2 (centres undefined) | 1.04 ± 0.014
CN1CCc2cc3c(cc2C1O)OCO3 (centres undefined) | 1.03 ± 0.047
COS(C)(=O)=O | 0.901 ± 0.021
Oc1cc(Cl)ccc1Oc1ccc(Cl)cc1Cl | 0.913 ± 0.011
CCC(N)C(O)c1ccc(O)c(O)c1 (centres undefined) | 1.1 ± 0.05
CC1=C(O)C(=O)C=C2C1=CC=C1[C@@]2(C)CC[C@@]2(C)[C@@H]3C[C@](C)(C(=O)O)CC[C@]3(C)CC[C@]12C | 0.837 ± 0.065
O=[N+]([O-])O[C@@H]1CO[C@H]2[C@@H]1OC[C@@H]2O | 1.06 ± 0.028
CN[C@@H]1[C@@H](O)[C@@H](O[C@@H]2[C@@H](O)[C@H](O[C@H]3O[C@H](CN)CC[C@H]3N)[C@@H](N)C[C@H]2N)OC[C@]1(C)O.CN[C@@H]1[C@@H](O)[C@@H](O[C@@H]2[C@@H](O)[C@H](O[C@H]3O[C@H]([C@@H](C)N)CC[C@H]3N)[C@@H](N)C[C@H]2N)OC[C@]1(C)O.CN[C@@H]1[C@@H](O)[C@@H](O[C@@H]2[C@@H](O)[C@H](O[C@H]3O[C@H]([C@@H](C)NC)CC[C@H]3N)[C@@H](N)C[C@H]2N)OC[C@]1(C)O | 0.997 ± 0.089
O=c1ccc2c(O)c3ccoc3cc2o1 | 0.8825 ± 0.005
C[C@H]1O[C@@H](O[C@H]2[C@@H](O)C[C@H](O[C@H]3[C@@H](O)C[C@H](O[C@H]4CC[C@@]5(C)[C@H](CC[C@@H]6[C@@H]5CC[C@]5(C)[C@@H](C7=CC(=O)OC7)[C@@H](O)C[C@]65O)C4)O[C@@H]3C)O[C@@H]2C)C[C@H](O)[C@@H]1O | 0.649 ± 0.21
C[C@H]1CC[C@]2(NC1)O[C@H]1C[C@H]3[C@@H]4CC[C@H]5C[C@@H](O)CC[C@]5(C)[C@H]4CC[C@]3(C)[C@H]1[C@@H]2C | 1.01 ± 0.052
COC(=O)NC(=S)Nc1ccccc1NC(=S)NC(=O)OC | 0.966 ± 0.09
CCCC(=O)O[C@@H]1[C@@H](C)[C@@]2(O)[C@@H](C=C(CO)C[C@]3(O)C(=O)C(C)=C[C@@H]23)[C@@H]2C(C)(C)[C@]12OC(=O)CCC | 0.991 ± 0.069
C[C@H](N)[C@H](O)c1ccc(O)c(O)c1 | 1.05 ± 0.057
CCOC(=O)C1C(C=C(C)C)C1(C)C (centres undefined) | 0.961 ± 0.038
CCCC(C)C1(CC)C(=O)NC(=O)NC1=O (centres undefined) | 0.981 ± 0.02
CN1[C@@H]2C[C@@H](OC(=O)[C@H](CO)c3ccccc3)C[C@H]1[C@@H]1O[C@@H]12 | 1.07 ± 0.042
COc1cc2occc2c2oc(=O)ccc12 | 0.941 ± 0.11
CN(C)C(=O)Oc1cc(OC(=O)N(C)C)cc(C(O)CNC(C)(C)C)c1 (centres undefined) | 1 ± 0.024
O=C(O)CC[N+](=O)[O-] [BOVINOCIDIN (3-nitropropionic acid)] | 1.05 ± 0.042
CC(C)=CCCC1(C)C=Cc2c(O)c3c(c(CC=C(C)C)c2O1)OC12C(=CC4CC1C(C)(C)OC2(C/C=C(/C)C(=O)O)C4O)C3=O (centres undefined) | 0.979 ± 0.016
O=C(O)CCC1NCC2CC1CN1CCCCC21 (centres undefined) | 1.08 ± 0.042
CC(=O)Oc1c2c(c(CC=C(C)C)c3c1C(=O)C1=C[C@@H]4CC5C(C)(C)OC(C/C=C(\C)C(=O)O)(C4=O)[C@@]15O3)OC(C)(CCC=C(C)C)C=C2 (some centres undefined) | 0.933 ± 0.047
NCCCNCCSP(=O)(O)O | 1.08 ± 0.071
